Activity calls are given as the source filed them. Unless noted, calls follow the shape of the dose curve; as a rule, active = well fitted curve in the direction sought with a large enough effect in the repeat runs; inconclusive = weak or mixed curves; inactive = no such curve, though single readings can be large; an effect the other way counts as inactive or inconclusive.

The nature of test [1]: qHTS assay to identify small molecule antagonists of the thyroid receptor (TR) signaling pathway (AID 743065). Also: nearly all actives have a fitted effect of over 55% in size. Also: potency is read from the fitted curve at half-maximal effect. Summed up: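 Antagonism measured as loss of luciferase signal in GH3 cells stably carrying a TRE-luciferase reporter, co-treated with compound and T3 (1 nM final) for 23.5 h at 37 C. Viability was read in the same well by CellTiter-Fluor.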
On the technique in general: Quantitative high-throughput screening tests each substance at several concentrations.

The subject of test [2] is thyroid hormone receptor (rat, GH3 cells). Description: qHTS assay to identify small molecule agonists of the thyroid receptor (TR) signaling pathway (AID 743066; calls by dose curve).
Test [3] has as its target Estrogen receptor (Homo sapiens) (UniProt P03372). Kind of test: qHTS assay to identify small molecule antagonists of the estrogen receptor alpha (ER-alpha) signaling pathway (AID 743069; active = well fitted curve in the direction sought with a large enough effect in the signal ratio in the repeat runs, not every such curve was filed as active; inconclusive = weak or mixed curves, or effect the other way; inactive = no such curve, though single readings can be large or run the other way; the % refers to the signal ratio; also: potency is read from the fitted curve at half-maximal effect). In outline: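 Antagonist mode: compounds in DMSO were co-added with 17beta-estradiol to ER-alpha-bla HEK293 cells (2% charcoal-stripped serum) and left 18 h at 37C. Reporter inhibition was measured as FRET fluorescence after 2 h LiveBLAzer substrate at room temperature.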

Test [4] can be described thus: qHTS assay to identify small molecule antagonists of the estrogen receptor alpha (ER-alpha) signaling pathway - cell viability counter screen (AID 743074; calls by dose curve;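 also: HEK293 cells carrying ER-alpha-UAS-bla reporter stimulated with 17beta-estradiol; nearly all actives have a fitted effect of over 45% in size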).
Test [5] addresses Estrogen receptor (Homo sapiens) (UniProt P03372). Description: qHTS assay to identify small molecule agonists of the estrogen receptor alpha (ER-alpha) signaling pathway (AID 743075; calls by dose curve;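 also: HEK293 GripTite cells with ER-alpha and UAS-driven beta-lactamase reporter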; also: potency is read from the fitted curve at half-maximal effect).
For test [6] the target is unchanged. Description: qHTS assay to identify small molecule agonists of the estrogen receptor alpha (ER-alpha) signaling pathway using the BG1 cell line (AID 743079). Also: nearly all actives have a fitted effect of over 20% in size. As to conditions: BG1Luc4E2 cells, ERE-luciferase agonist, 22 h; activation: at 70.3 µM (top of the series).
The nature of test [7]: qHTS assay to identify small molecule antagonists of the estrogen receptor alpha (ER-alpha) signaling pathway using the BG1 cell line (AID 743080; calls by dose curve;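 also: BG1 cells stimulated with 17beta-estradiol alongside compound; nearly all actives have a fitted effect of over 25% in size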). Summed up: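 Quantitative HTS on the Tox21 10K library: BG1 cells with endogenous ER-alpha and ERE-luciferase reporter, 17beta-estradiol stimulation, 21.5 h compound exposure, luminescence endpoint with parallel fluorescence cytotoxicity counter-read.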

Test [8] is described as follows: qHTS assay to identify small molecule antagonists of the estrogen receptor alpha (ER-alpha) signaling pathway using the BG1 cell line - cell viability counter screen (AID 743081).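 Also: compound given together with 17beta-estradiol as the ER stimulus; nearly all actives have a fitted effect of over 45% in size.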
Test [9] deals with Aromatase (Homo sapiens) (UniProt P11511). Kind of test: qHTS assay to identify aromatase inhibitors (AID 743083). Also: nearly all actives have a fitted effect of over 55% in size.
Test [10] in a line: qHTS assay to identify aromatase inhibitors - cell viability counter screen (AID 743084).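 Also: cells stimulated with testosterone during compound exposure; nearly all actives have a fitted effect of over 55% in size.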

Chain of Estrogen receptor (Homo sapiens) (P03372 whole entry, looked up): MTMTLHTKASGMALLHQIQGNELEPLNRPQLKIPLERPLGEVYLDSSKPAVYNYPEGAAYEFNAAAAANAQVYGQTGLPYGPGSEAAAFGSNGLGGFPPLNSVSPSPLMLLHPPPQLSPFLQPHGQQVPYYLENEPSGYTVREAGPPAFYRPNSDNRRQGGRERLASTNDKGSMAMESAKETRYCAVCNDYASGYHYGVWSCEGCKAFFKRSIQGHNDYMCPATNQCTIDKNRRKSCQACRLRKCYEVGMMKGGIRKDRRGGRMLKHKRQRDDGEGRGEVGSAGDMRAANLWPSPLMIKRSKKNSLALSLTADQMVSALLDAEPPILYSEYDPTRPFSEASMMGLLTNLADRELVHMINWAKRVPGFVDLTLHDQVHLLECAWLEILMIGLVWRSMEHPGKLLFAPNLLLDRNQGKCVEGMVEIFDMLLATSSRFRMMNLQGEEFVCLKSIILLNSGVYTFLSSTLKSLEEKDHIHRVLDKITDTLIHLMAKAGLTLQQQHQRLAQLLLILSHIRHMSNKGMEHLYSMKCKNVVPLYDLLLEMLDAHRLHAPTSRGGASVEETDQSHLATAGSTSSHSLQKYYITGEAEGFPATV
Chain of Aromatase (Homo sapiens) (P11511 whole entry, looked up): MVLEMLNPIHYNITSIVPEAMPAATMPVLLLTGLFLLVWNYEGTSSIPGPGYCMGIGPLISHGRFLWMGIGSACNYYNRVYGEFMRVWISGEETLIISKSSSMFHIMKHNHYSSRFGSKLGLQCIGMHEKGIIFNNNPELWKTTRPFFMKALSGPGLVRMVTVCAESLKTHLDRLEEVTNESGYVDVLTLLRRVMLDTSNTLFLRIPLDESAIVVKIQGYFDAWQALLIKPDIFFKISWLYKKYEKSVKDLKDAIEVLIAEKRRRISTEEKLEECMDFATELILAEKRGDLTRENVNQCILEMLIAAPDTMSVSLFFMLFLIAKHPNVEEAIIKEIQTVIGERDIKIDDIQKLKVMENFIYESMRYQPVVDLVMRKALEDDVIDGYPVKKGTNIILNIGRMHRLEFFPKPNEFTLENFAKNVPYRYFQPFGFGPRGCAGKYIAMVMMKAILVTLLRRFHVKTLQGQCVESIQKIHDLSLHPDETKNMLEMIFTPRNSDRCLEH

Consider `CCn1cc(C(=O)O)c(=O)c2cc(F)c(N3CCNCC3)cc21`, for which the Potency result in test [1], in test [3], in [4], in [5], in [6] and in test [7] was “inactive” each time. Besides, the Potency result in [8], in test [9] and in [10] was “inactive” each time. In addition, the outcome in [2] was inactive.

On to `Cc1ccc(CO)cc1`, for which the Potency entry in [1], in test [3], in test [4], in test [5], in test [6] and in test [7] was “inactive” in each case. Further, the Potency entry in test [8], in test [9] and in [10] was “inactive” in each case. Besides, the call in [2] was inactive.

Regarding `O=Cc1c2ccccc2c(Cl)c2ccccc12`, the Potency result in test [1], in test [3], in test [4], in test [6], in test [7] and in [8] was “inactive” throughout. Also, the Potency result in test [9] and in [10] was “inactive” each time. The result in [2] was inactive. For the same compound, the Potency in [5] was 13.5 µM [inconclusive] (active).

Take `CC(O)c1ccccc1` (stereo unspecified): the Potency entry in test [1], in test [3], in test [4], in test [5], in test [6] and in test [7] was “inactive” in each case. Also, the Potency entry in [8], in [9] and in test [10] was “inactive” throughout. Moreover, the result in test [2] was inactive.

As to `CC(C)=CCC/C(C)=C/CC/C(C)=C/CCC(=O)OC/C=C(\C)CCC=C(C)C`, the Potency entry in test [1], in [3], in test [4], in test [5], in test [6] and in test [7] was “inactive” in each case. Moreover, the Potency result in test [8], in test [9] and in test [10] was “inactive” in each case. In test [2], the result was inactive.

On to `CN1C(=O)OC(C)(C)C1=O`, for which the Potency result in test [1], in test [3], in test [4], in test [5], in test [6] and in [7] was “inactive” throughout. The Potency entry in test [8], in [9] and in test [10] was “inactive” throughout. In addition, in test [2], the call was inactive.

With `OCCOCC#CCOCCO`, the Potency entry in test [1], in test [3], in test [4], in test [5], in test [6] and in [7] was “inactive” in each case. The Potency entry in test [8], in [9] and in [10] was “inactive” in each case. Moreover, the result in test [2] was inactive.

As for `COc1ncnc(NS(=O)(=O)c2ccc(N)cc2)c1OC`, the Potency entry in test [1], in [3], in test [4], in test [5], in test [6] and in [7] was “inactive” each time. Further, the Potency result in test [8], in test [9] and in test [10] was “inactive” throughout. Besides, in test [2], the compound was classed as inactive.

Turning to `C/C=C\C/C=C/CCCCCCCCOC(C)=O`, the Potency in test [1] was 68.6 µM (active). For the same compound, in test [2], the outcome was inactive. In addition, the Potency entry in test [3], in test [4], in [5], in test [6], in [7] and in [8] was “inactive” each time. Further, the Potency entry in [9] was “inactive”.

For `C[C@@H](CN(C)C)CN1c2ccccc2Sc2ccccc21`, in test [1], the Potency is 10.1 µM (active). Also, the outcome in [2] was inactive. Moreover, the Potency entry in test [3], in test [4], in test [5], in [6], in [7] and in [8] was “inactive” throughout. The Potency result in test [9] and in test [10] was “inactive” each time.

Regarding `CCCCCC#CC(=O)OC`, the Potency entry in test [1], in [3], in [4], in [5], in test [6] and in [7] was “inactive” each time. Besides, the Potency result in [8], in [9] and in test [10] was “inactive” throughout. Besides, the compound was called inactive in [2].

Take `C1C[C@@H]2[C@H]3CC[C@H](C3)[C@@H]2C1`: the Potency entry in test [1], in [3], in [4], in test [5], in test [6] and in [7] was “inactive” throughout. Further, the Potency result in test [8], in test [9] and in test [10] was “inactive” each time. Besides, the compound was classed as inactive in test [2].

For `FC(F)(F)c1ccccc1Cl`, the Potency result in [1], in [3], in [4], in [5], in [6] and in test [7] was “inactive” throughout. Further, the Potency result in test [8], in test [9] and in test [10] was “inactive” each time. Further, the compound was called inactive in test [2].

With `CCCC(=O)C(=O)O`, the Potency result in test [1], in [3], in test [4], in test [5], in [6] and in [7] was “inactive” in each case. In addition, the Potency entry in test [8] and in test [9] was “inactive” throughout. Moreover, in test [2], the result was inactive.

With `O=c1[nH]ncc2ccccc12`, the Potency result in test [1], in test [3], in test [4], in [5], in test [6] and in test [7] was “inactive” in each case. For the same compound, the Potency entry in test [8], in test [9] and in [10] was “inactive” throughout. Further, the outcome in test [2] was inactive.

Take `CO[C@]1(NC(=O)CSC(F)F)C(=O)N2C(C(=O)O)=C(CSc3nnnn3CCO)CO[C@H]21`: the Potency entry in test [1], in test [3], in test [4], in test [5], in test [6] and in test [7] was “inactive” in each case. Moreover, the Potency result in test [8], in test [9] and in [10] was “inactive” each time. Further, the call in test [2] was inactive.

Take `Brc1cc2ccccc2c2ccccc12`: the Potency entry in [1], in test [3], in test [4], in test [5], in test [6] and in test [7] was “inactive” in each case. The Potency result in test [8], in test [9] and in test [10] was “inactive” in each case. Moreover, in [2], the outcome was inactive.

For the compound `O=C(OC(=O)c1ccccc1)c1ccccc1`, the Potency result in test [1], in test [3], in test [4], in test [5], in [6] and in test [7] was “inactive” throughout. The Potency entry in test [8], in [9] and in test [10] was “inactive” each time. For the same compound, the outcome in [2] was inactive.

Consider `Cc1cscn1`, for which the Potency entry in test [1], in test [3], in test [4], in test [5], in test [6] and in test [7] was “inactive” throughout. The Potency entry in test [8], in test [9] and in [10] was “inactive” throughout. For the same compound, the result in [2] was inactive.

On to `CN1C(=O)N(c2ccccc2Br)Cc2cnc(Nc3ccc4c(c3)OCC(CO)O4)nc21` (stereo unspecified), for which the Potency in [1] is 27.3 µM (active); in test [3] it was 2.75 µM [cytotoxic] (active). In addition, the outcome in [2] was inactive.

As for `CCC(=O)C1CC(C(C)C)CC=C1C` (stereo unspecified), the Potency result in test [1], in test [3], in [4], in test [5], in test [6] and in test [7] was “inactive” throughout. Also, the Potency result in [8], in test [9] and in [10] was “inactive” each time. Also, the compound was called inactive in test [2].

For `O[C@@H]1CO[C@H]2[C@@H]1OC[C@@H]2O`, the Potency result in test [1], in test [3], in test [4], in test [5], in [6] and in [7] was “inactive” throughout. Moreover, the Potency result in test [8], in test [9] and in test [10] was “inactive” in each case. In addition, the compound was classed as inactive in test [2].

Take `O=C(/C=C/c1ccc(O)c(O)c1)O[C@@H]1C[C@@](OC(=O)/C=C/c2ccc(O)c(O)c2)(C(=O)O)C[C@@H](O)[C@@H]1O`: the Potency entry in test [1], in test [3], in test [4], in [5], in [6] and in [7] was “inactive” throughout. Moreover, the Potency entry in test [8], in [9] and in test [10] was “inactive” in each case. In test [2], the compound was classed as inactive.
